Measured values: PubChem BioAssay (NCATS)
Values joined by “and” are separate entries in the source; they are usually repeats but may differ in a detail not shown here. Equal entries are not always repeated. Inconclusive results are not listed. Unmarked numbers belong to inactive results. Active and inactive are the calls of the source. The call rests on the fitted dose curve; in most records, active means well fitted activation curve with a large enough effect; inconclusive means small, poorly fitted or top-dose-only effect; inactive means no such curve, though single readings can be large or run the other way. Non-standard residues stand in square brackets, D forms with d. Residues, ends and D or L forms follow the SMILES beside them. pGlu = O=C1CC[C@@H](C(=O)O)N1
Potency means the concentration at half of the fitted maximal effect.

The compounds below were run against Cellular tumor antigen p53 (Homo sapiens) (UniProt P04637) (assay: Primary qHTS for small molecule compounds that upregulate eGFP-tagged delta133p53alpha (in N-terminal) cells. (AID 2060322; further: nearly all actives have a fitted effect of over 75% in size;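 on activation: cells pre-induced with doxycycline then dosed without doxycycline; series mostly up to about 56 µM; 0% = DMSO vehicle and 100% = reference activator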)). Details: NCI-H358 eGFP-delta133p53alpha fluorescence, 24 h; activation: stronger effect = higher value.
Chain of Cellular tumor antigen p53 (Homo sapiens) (P04637 whole entry, looked up): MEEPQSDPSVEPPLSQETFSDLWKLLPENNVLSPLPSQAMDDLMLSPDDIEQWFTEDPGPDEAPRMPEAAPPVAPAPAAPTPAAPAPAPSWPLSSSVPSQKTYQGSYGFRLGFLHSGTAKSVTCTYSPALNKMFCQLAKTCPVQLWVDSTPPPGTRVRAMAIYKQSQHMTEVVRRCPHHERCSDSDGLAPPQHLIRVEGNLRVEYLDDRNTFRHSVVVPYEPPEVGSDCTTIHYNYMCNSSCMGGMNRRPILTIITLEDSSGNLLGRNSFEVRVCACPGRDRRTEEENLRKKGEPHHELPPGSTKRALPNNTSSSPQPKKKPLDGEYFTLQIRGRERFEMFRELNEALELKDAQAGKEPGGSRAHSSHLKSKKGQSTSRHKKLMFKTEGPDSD
Summary of the method: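 NCI-H358 cells pre-induced 24 h with 10 ng/ml doxycycline for eGFP-delta133p53alpha, plated dox-free and exposed 24 h at 37C to titrated compounds. Fixed, Hoechst-stained; gated GFP peak intensity by laser scanning cytometry, normalized to DMSO (0%) and 57.5 uM 5-azacytidine (100%).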
Work on `COc1ccc(C(C)=O)c(O)c1` yielded an activation of 14.5%.
`NS(=O)(=O)c1cc2c(cc1Cl)NC(CC1CCCC1)NS2(=O)=O` (stereo not given) gave an activation of 11.9%.
`CC1(C)[C@@H]2CC[C@@]1(C)C(=O)C2` showed an activation of -0.837%.
`CC(C)(C)CC(=O)OCC(=O)[C@@]1(O)CC[C@H]2[C@@H]3CCC4=CC(=O)C=C[C@]4(C)[C@H]3[C@@H](O)C[C@@]21C` showed an activation of -9.21%.
`COc1ccccc1OCC(O)COC(N)=O` (stereo not given) was tested, and the activation was -36.8% and 17.3%.
For `N#Cc1cc(NC(=O)C(=O)O)c(Cl)c(NC(=O)C(=O)O)c1`, the activation was 0.565%.
`Clc1ccc2c(c1)Nc1ccccc1S2` was tested, and the activation was 20.9%.
`CC[N+](CC)(CCNC(=O)C(=O)NCC[N+](CC)(CC)Cc1ccccc1Cl)Cc1ccccc1Cl` showed an activation of -9.6%.
`COc1ccc2cc1Oc1ccc(cc1)C[C@H]1c3cc(c(OC)cc3CCN1C)Oc1c(OC)c(OC)cc3c1[C@H](C2)N(C)CC3` gave an activation of -18.2%.
`CCN(CC)C(=O)N1CCN(C)CC1` showed an activation of -2.51%.
In the case of `Cc1cc(C)nc(NS(=O)(=O)c2ccc(N)cc2)n1`, the activation is reported as 24.3%.
With `CCCCCCCC/C=C\CCCCCCCCN` the activation was -16.7%.
In the case of `O=C1Nc2ccc(I)cc2C1=Cc1cc(Br)c(O)c(Br)c1`, the Potency is reported as 24.3 µM (active).
`C=C1C(=CC=C2CCC[C@]3(C)[C@@H]([C@H](C)CCCC(C)(C)O)CC[C@@H]23)C[C@@H](O)C[C@@H]1O` showed an activation of -4.26%.
In the case of `CCCCC/C(C=O)=C\c1ccccc1`, the activation is reported as 19.8%.
For `N#CC(=C(N)Sc1ccccc1N)C(C#N)=C(N)Sc1ccccc1N`, the Potency was 17.2 µM (active).
`O=C(O)c1ccccc1Nc1cccc(C(F)(F)F)c1` gave an activation of -19.8%.
`CC(C)(C)NCC(O)COc1ccccc1OCC1CCCO1` (stereo not given) showed an activation of 10.9%.
Work on `NC(=O)c1ncn([C@@H]2O[C@H](CO)[C@@H](O)[C@@H]2O)c1O` yielded an activation of -3.98%.
In the case of `C=C1C(=O)O[C@H]2[C@@H]1CCC(C)=CCC[C@@]1(C)O[C@@H]21`, the Potency is reported as 19.3 µM (active).
With `O=C(/C=C/c1ccccc1)OCc1ccccc1` the activation was -23.2%.
Compound `O=C(O)/C=C\C(=O)O` has an activation of -25.4%.
In the case of `CC[C@H](C)[C@H](N)C(=O)O`, the activation is reported as -22%.
In the case of `CCOC(=O)N1CCN([N+]([O-])=NOc2cc(ON=[N+]([O-])N3CCN(C(=O)OCC)CC3)c([N+](=O)[O-])cc2[N+](=O)[O-])CC1`, the activation is reported as 5.87%.
With `COc1cc2c(NC3CCN(C)CC3)nc(N3CCCN(C)CC3)nc2cc1OCc1ccccc1` the activation was 30.2%.
In the case of `COc1cc2c(cc1OC)[C@@H]1Cc3ccc(OC)c(OC)c3CN1CC2`, the activation is reported as 19.3%.
With `Cc1cnc(NS(=O)(=O)c2ccc(N)cc2)nc1` the activation was 2.82%.
For `COc1ccc(-c2cc(C(F)F)nn2-c2ccc(S(N)(=O)=O)cc2)cc1F`, the activation was -21.8%.
Compound `O=S(=O)(NCCNCC=Cc1ccc(Br)cc1)c1cccc2cnccc12` has an activation of -19.7%.
`NC(=S)N/N=C/c1cccnc1` showed an activation of 0.565%.
`C[C@H]1O[C@H](O[C@H]2[C@H](O)[C@@H](O)[C@@H](O[C@H]3[C@H](O)[C@@H](O)C(O)O[C@H]3CO)O[C@H]2CO)[C@H](O)[C@@H](O)[C@H]1N[C@H]1C=C(CO)[C@@H](O)[C@H](O)[C@@H]1O` (stereo not given in full) showed an activation of 140%.
Compound `O=C(O)Cn1c(=O)n(Cc2ccc(Br)cc2F)c(=O)c2ccc(Cl)cc21` has an activation of -5.08%.
With `O=C(O)c1ccnc2cc(C(OCCCN3CCCCC3)c3ccccc3Cl)[nH]c12` (stereo not given) the activation was 1.12%.
`CCC(=C(CC)c1ccc(O)cc1)c1ccc(O)cc1` gave an activation of -17%.
`O=C(CCN1CCN(CCO)CC1)N1c2ccccc2Sc2ccc(C(F)(F)F)cc21` gave an activation of -5.08%.
`CC(=O)Oc1ccc(C)cc1` showed an activation of -17.5%.
`CC[C@@]1(O)C(=O)OCc2c1cc1n(c2=O)Cc2c-1nc1ccccc1c2/C=N/OC(C)(C)C` was tested, and the Potency was 0.0978 µM (active).
In the case of `CCNC(=O)[C@@H]1CCCN1C(=O)[C@H](CCCN=C(N)N)NC(=O)[C@H](CC(C)C)NC(=O)CNC(=O)[C@H](Cc1ccc(O)cc1)NC(=O)[C@H](CO)NC(=O)[C@H](Cc1c[nH]c2ccccc12)NC(=O)[C@H](Cc1cnc[nH]1)NC(=O)[C@@H]1CCC(=O)N1` ([pGlu]HWSYGLRP-NHEt), the activation is reported as 5.86%.
In the case of `O=C(O)c1ccc(OCCN2CCCCC2)cc1`, the activation is reported as -14.1%.
Compound `CC(CN(C)C)C(C)(O)Cc1ccc(Cl)cc1` (stereo not given) has an activation of 21.8%.
